Hits are enriched below; roughly 15% of the tested compounds scored in any of these assays.
TDP1 cell CPT – qHTS for Inhibitors of human tyrosyl-DNA phosphodiesterase 1 (TDP1): qHTS in cells in presence of CPT. actives 12% (n = 420,000). Potency, µM (top dose mostly 46.2 µM), actives largely listed as inhibitors. AID 686979, 2013. chicken DT40 Tdp1-/-;hTDP1 cells + 20 nM CPT, ATP luminescence, 48 h; further: nearly all actives have a fitted effect of over 55% in size
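Chicken DT40 Tdp1-/- cells complemented with human TDP1, 400 cells/well, exposed to compounds plus 20 nM camptothecin for at least 48 h at 37 C; viability read as ATP content by CellTiter-Glo luminescence.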
ELG1 DNA repair – qHTS screen for small molecules that inhibit ELG1-dependent DNA repair in human embryonic kidney (HEK293T) cells expressing luciferase-tagged ELG1 | HEK293T ELG1-luciferase reporter, luminescence, 16 h; DNA damage induced by 5-fluorouridine | Potency, µM (doses to about 46.1 µM), most hits filed as inhibitors | actives 2.3% (n = 330,000) | AID 504467, 2011; further: nearly all actives have a fitted effect of over 55% in size
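DMSO vehicle served as the neutral condition. Each well held 2,000 cells given 5-fluorouridine plus compound; after 16 hr at 37 °C/5% CO2, ONE-Glo was added and luciferase measured 30 min later.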
RORg inh – qHTS for inhibitors of ROR gamma transcriptional activity. Nuclear receptor ROR-gamma (Mus musculus), P51450. Drosophila S2 Gal4-RORgamma UAS-luciferase reporter, 20 h. Potency, µM (top dose mostly 53.6 µM), hits mostly inhibitors. actives 5.4% (n = 310,000). AID 2551, 2010; further: nearly all actives have a fitted effect of over 60% in size
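Read-out: Photinus luciferase luminescence; inhibitors lower reporter signal. Insect Schneider cells with Gal4-ROR gamma fusion under metallothionein promoter, UAS reporter; 700 uM final copper sulfate induction, 20 hr, ambient temperature.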
12-LOX inh – Primary qHTS assay for inhibitors of human arachidonate 12S-lipoxygenase (ALOX12): Round 2; purified 12hLO, xylenol orange hydroperoxide absorbance; actives 1.1% (n = 580,000); Polyunsaturated fatty acid lipoxygenase ALOX12 (Homo sapiens), P18054; AID 1671190, 2021; Potency, µM (series often up to 108 µM), usual class: inhibitors
Target sequence (P18054 whole entry, looked up): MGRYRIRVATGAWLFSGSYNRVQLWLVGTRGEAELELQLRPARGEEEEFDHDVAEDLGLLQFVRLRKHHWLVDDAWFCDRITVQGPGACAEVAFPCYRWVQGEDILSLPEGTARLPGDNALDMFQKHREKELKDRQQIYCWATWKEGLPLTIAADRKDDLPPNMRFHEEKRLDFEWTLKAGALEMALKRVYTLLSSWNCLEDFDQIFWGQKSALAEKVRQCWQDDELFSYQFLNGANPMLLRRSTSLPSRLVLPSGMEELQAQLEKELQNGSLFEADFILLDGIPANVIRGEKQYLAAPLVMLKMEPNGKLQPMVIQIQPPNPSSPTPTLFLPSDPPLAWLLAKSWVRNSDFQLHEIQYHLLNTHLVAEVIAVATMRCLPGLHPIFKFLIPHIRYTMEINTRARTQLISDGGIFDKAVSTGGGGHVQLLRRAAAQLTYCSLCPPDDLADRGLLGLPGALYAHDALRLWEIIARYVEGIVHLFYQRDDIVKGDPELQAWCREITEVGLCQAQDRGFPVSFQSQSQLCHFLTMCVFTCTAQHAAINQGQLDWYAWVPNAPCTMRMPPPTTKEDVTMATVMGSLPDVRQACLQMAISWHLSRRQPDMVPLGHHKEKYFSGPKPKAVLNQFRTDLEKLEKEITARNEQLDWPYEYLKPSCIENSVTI
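Purified human 12hLO (150 nM final) in 25 mM Hepes, 0.01% Triton X-100, pH 7.0 was preincubated 15 min at room temperature with compound. Then 40 uM arachidonic acid was added, 30 min. Hydroperoxide was read by Fe-XO absorbance ratio 573/405 nm.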
TDP1 cell noCPT – qHTS for Inhibitors of human tyrosyl-DNA phosphodiesterase 1 (TDP1): qHTS in cells in absence of CPT | DT40 Tdp1-/- hTDP1 cells, no CPT, ATP luminescence, 48 h | Potency, µM (highest dose often 46.2 µM), most hits filed as inhibitors | actives 15% (n = 420,000) | AID 686978, 2013; further: nearly all actives have a fitted effect of over 55% in size
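Readout: luminescence from CellTiter-Glo after 30 min in the dark at RT. Cells: DT40 Tdp1-/- with stable hTDP1, 400/well. Exposure: compounds alone, ≥48 hr, 37 °C.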
Gal4-VP16 FLuc – VP16 counterscreen qHTS for inhibitors of ROR gamma transcriptional activity; Potency, µM (series often up to 53.6 µM), most hits filed as inhibitors; Drosophila S2 Gal4-VP16 UAS-luciferase, luminescence, 20 h; AID 2546, 2010; actives 3.5% (n = 310,000);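 further: Gal4-VP16 expression switched on by copper sulfate through the metallothionein promoter; nearly all actives have a fitted effect of over 50% in size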
A number is an active result; [ ] = dose if it differs, or a comment. The call rests on the fitted dose curve; in most records, active means well fitted curve in the direction sought with a large enough effect; inconclusive means small, poorly fitted or top-dose-only effect, or another doubt; inactive means no such curve, though single readings can be large; an effect the other way counts as inactive or inconclusive.

What do the screens show for `Cn1cnc([N+](=O)[O-])c1Sc1ccc([N+](=O)[O-])cc1`?
TDP1 cell CPT: 3.7µM; ELG1 DNA repair: inconclusive; RORg inh: 11µM; 12-LOX inh: inconclusive; TDP1 cell noCPT: 5.2µM; Gal4-VP16 FLuc: inconclusive

Results for CCOC(=O)C1CCCN(Cc2ccc(-c3ccccc3)cc2)C1 (stereo unspecified) ?
TDP1 cell CPT: inconclusive; ELG1 DNA repair: inconclusive; RORg inh: inactive[1.91 µM]; 12-LOX inh: inconclusive; TDP1 cell noCPT: inconclusive; Gal4-VP16 FLuc: inactive

Results for COc1ccccc1N1CCN(C(=O)[C@H]2CN3CCC2C[C@@H]3Cn2cc(C(C)(C)O)nn2)CC1 (stereo partly specified) ?
12-LOX inh: inactive

How did COc1ncc(-c2cc3c(cc2OC)C2(CCN(C(C)=O)CC2)C(=O)N3)cn1 do in these assays?
12-LOX inh: inactive

How did O=C(O)c1cc(Cl)c(O)c(Cl)c1 do in these assays?
12-LOX inh: inactive

How did CCCCCc1nc2c(c(=O)c3ccccc3n2C)c(=O)n1C1CCCCCC1 do in these assays?
TDP1 cell CPT: 20.6µM; ELG1 DNA repair: inactive; RORg inh: inactive; 12-LOX inh: inconclusive; TDP1 cell noCPT: 18.4µM; Gal4-VP16 FLuc: inconclusive

How did CCCn1c(C)c(C(=O)OCc2ccccc2)c2cc(O)ccc21 do in these assays?
12-LOX inh: 35.5µM

What do the screens show for `CN1CCc2cc(O)cc3c2[C@H]1Cc1ccc(O)c(O)c1-3`?
TDP1 cell CPT: 1.64µM; 12-LOX inh: inconclusive; TDP1 cell noCPT: 2.59µM

What do the screens show for `O=C1NC2(CCN(Cc3cccnc3)C2)COc2ccccc21` (stereo unspecified)?
12-LOX inh: inactive

How did CCN(CC)C(=O)c1ccc(NC(=O)Cn2nc(C)c3ccccc3c2=O)cc1 do in these assays?
TDP1 cell CPT: inactive; ELG1 DNA repair: inactive; RORg inh: inactive; 12-LOX inh: inactive; TDP1 cell noCPT: inactive; Gal4-VP16 FLuc: inactive

Results for COC(=O)C1=C(c2ccc(F)cc2OCc2ccccc2)C[C@@H]2CC[C@H]1N2C(=O)NCc1ccccc1OC ?
TDP1 cell CPT: 25.9µM; ELG1 DNA repair: inconclusive; 12-LOX inh: inactive; TDP1 cell noCPT: inconclusive

What do the screens show for `O=C(Cc1ccc(N(CCCl)CCCl)cc1)NC(Cc1ccc(Cl)cc1)C(=O)O` (stereo unspecified)?
TDP1 cell CPT: inconclusive; ELG1 DNA repair: inactive; RORg inh: inactive; 12-LOX inh: inactive; TDP1 cell noCPT: inconclusive; Gal4-VP16 FLuc: inactive

How did COc1ccc(CCN(C)Cc2cc(C(C)(C)C)c(O)c(C(C)(C)C)c2)cc1OC do in these assays?
12-LOX inh: 7.9µM

What do the screens show for `OCC1CN(c2ccncn2)CC12CCNCC2` (stereo unspecified)?
12-LOX inh: inactive

Results for CNC(C)CCC=C(C)C (stereo unspecified) ?
TDP1 cell CPT: inconclusive; TDP1 cell noCPT: 15µM

What do the screens show for `c1ccc(CCN2CCOCC2)cc1`?
TDP1 cell CPT: inactive; TDP1 cell noCPT: inactive

What do the screens show for `CC(C)c1ccc2oc(-c3ccc(NC(=O)c4cc5ccccc5o4)cc3)nc2c1`?
TDP1 cell CPT: inactive; 12-LOX inh: inconclusive; TDP1 cell noCPT: inconclusive

What do the screens show for `Cc1[nH]n(-c2ccccc2)c(=O)c1C(C[N+](=O)[O-])c1ccccc1Cl` (stereo unspecified)?
TDP1 cell CPT: 21µM; ELG1 DNA repair: inactive; RORg inh: inactive; 12-LOX inh: inactive; TDP1 cell noCPT: 29µM; Gal4-VP16 FLuc: inactive

How did Cc1ccc(C(=O)n2c(N)nc3ccccc32)cc1 do in these assays?
TDP1 cell CPT: inconclusive; ELG1 DNA repair: inconclusive; RORg inh: 1.58µM; 12-LOX inh: inactive; TDP1 cell noCPT: inconclusive; Gal4-VP16 FLuc: 6.31µM

Results for O=C(O)C1=NOC2CN(Cc3cccc(Br)n3)CC12 (stereo unspecified) ?
12-LOX inh: inactive[6.33 µM]

What do the screens show for `O=C(Nc1nccs1)[C@H]1CN2CCC1C[C@@H]2Cn1cc(CC2CCCCC2)nn1` (stereo partly specified)?
12-LOX inh: inactive

How did O=C(c1cn(Cc2ccccc2)c2ccccc12)N1CCC(C(=O)N2CCCCC2)CC1 do in these assays?
12-LOX inh: inactive

How did C=CCc1cccc(C=Nc2c[nH]c(=O)[nH]c2=O)c1O do in these assays?
TDP1 cell CPT: 18µM; ELG1 DNA repair: inactive; RORg inh: inactive[1.91 µM]; 12-LOX inh: inactive; TDP1 cell noCPT: inactive; Gal4-VP16 FLuc: inactive

What do the screens show for `Cc1cccc(CC(=O)N2[C@H]3CC[C@@H]2c2cnc(-c4ccc(F)cc4)nc2C3)c1`?
12-LOX inh: inactive

What do the screens show for `COc1ccc(-c2cccc3c2CCNC3)cc1OC`?
12-LOX inh: inactive

Results for O=C1CN=C(c2ccc(Br)cc2)c2c(sc3c2CCCC3)N1CCN1CCCCC1 ?
TDP1 cell CPT: 10.3µM; ELG1 DNA repair: inconclusive; RORg inh: inactive; 12-LOX inh: inactive; TDP1 cell noCPT: 5.8µM; Gal4-VP16 FLuc: inactive

Results for Cc1cccc(Cn2c(=O)n(Cc3ccc(C(=O)NC4CCN(Cc5ccccc5)CC4)cc3)c(=O)c3ccccc32)c1 ?
TDP1 cell CPT: 4.11µM; 12-LOX inh: inactive; TDP1 cell noCPT: 3.26µM

Results for CN1CCN(C(=O)Cc2c[nH]c3ncc(-c4ccc(CO)cc4)cc23)CC1 ?
12-LOX inh: inactive

What do the screens show for `CCn1cc(C(=O)OC(C)C(=O)NC(=O)NC(C)(C)C)c2ccccc21` (stereo unspecified)?
12-LOX inh: inactive

What do the screens show for `O=C(NC(=S)Nc1ccccc1N1CCCC1)c1ccccc1Br`?
ELG1 DNA repair: inactive; RORg inh: 2.8µM; 12-LOX inh: inconclusive; Gal4-VP16 FLuc: 2.8µM

What do the screens show for `C[C@]12C=CC(=O)C=C1CC[C@@H]1[C@@H]2CC[C@@]2(C)[C@H]1CC[C@]2(C)O`?
TDP1 cell CPT: inconclusive; RORg inh: inactive; 12-LOX inh: inactive; TDP1 cell noCPT: 19µM; Gal4-VP16 FLuc: inactive

Source: PubChem
